Assay results reported in PubChem BioAssay (NCATS).
Where “and” joins values, the source holds several entries; their conditions need not be identical. Equal values may be shown once. Results filed as inconclusive are left out. Calls of active or inactive are those of the source. Unless noted, calls come from the whole dose curve; as a rule, active = well fitted curve in the direction sought with a large enough effect; inconclusive = small, poorly fitted or top-dose-only effect, or another doubt; inactive = no such curve, though single readings can be large; an effect the other way counts as inactive or inconclusive.

Legend:
[1] = target: Estrogen receptor (Homo sapiens) (UniProt P03372); assay: qHTS assay for small molecule agonists of estrogen receptor alpha signaling (AID 588514; calls by dose curve;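 note: 0% = vehicle only and 100% = reference agonist; nearly all actives have a fitted effect of over 70% in size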)
Chain of Estrogen receptor (Homo sapiens) (P03372 whole entry, looked up): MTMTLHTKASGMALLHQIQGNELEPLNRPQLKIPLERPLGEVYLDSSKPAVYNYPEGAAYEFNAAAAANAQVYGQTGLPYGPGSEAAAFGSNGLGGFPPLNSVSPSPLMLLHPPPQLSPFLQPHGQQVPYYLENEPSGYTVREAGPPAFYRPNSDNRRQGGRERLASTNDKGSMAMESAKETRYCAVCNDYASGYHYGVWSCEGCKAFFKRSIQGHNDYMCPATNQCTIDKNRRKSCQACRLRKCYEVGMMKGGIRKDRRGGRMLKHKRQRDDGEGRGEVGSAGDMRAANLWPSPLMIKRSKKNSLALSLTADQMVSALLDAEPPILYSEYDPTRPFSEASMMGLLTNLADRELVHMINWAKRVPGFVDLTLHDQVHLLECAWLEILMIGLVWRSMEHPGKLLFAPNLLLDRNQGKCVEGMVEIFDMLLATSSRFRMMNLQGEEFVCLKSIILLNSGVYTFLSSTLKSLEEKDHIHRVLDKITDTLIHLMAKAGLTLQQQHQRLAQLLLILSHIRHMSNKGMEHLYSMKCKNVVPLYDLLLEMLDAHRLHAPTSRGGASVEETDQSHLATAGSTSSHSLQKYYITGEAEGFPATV
Method in brief: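 ER-alpha-UAS-bla GripTite HEK293 cells, 5000/well in 2% charcoal/dextran-stripped FBS medium, treated with compound titrations 18 h at 37 C. CCF4 beta-lactamase read by fluorescence after 2 h RT; normalised to 20 nM 17-beta-estradiol (100%) and DMSO (0%), Hill fit for EC50 and efficacy.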

[2] = target: Glucocorticoid receptor (Homo sapiens) (UniProt P04150); assay: qHTS assay for small molecule agonists of glucocorticoid receptor signaling (AID 588532; active = well fitted curve in the direction sought with a large enough effect in the signal ratio, with a control signal flat; the % refers to the signal ratio;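 note: 100% = dexamethasone at 0.1 µM and 0% = DMSO only wells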); settings: HeLa MMTV-bla, beta-lactamase ratio, agonist, 18 h; activation: stronger effect = higher value, percent of dexamethasone control, DMSO zero
Chain of Glucocorticoid receptor (Homo sapiens) (P04150 whole entry, looked up): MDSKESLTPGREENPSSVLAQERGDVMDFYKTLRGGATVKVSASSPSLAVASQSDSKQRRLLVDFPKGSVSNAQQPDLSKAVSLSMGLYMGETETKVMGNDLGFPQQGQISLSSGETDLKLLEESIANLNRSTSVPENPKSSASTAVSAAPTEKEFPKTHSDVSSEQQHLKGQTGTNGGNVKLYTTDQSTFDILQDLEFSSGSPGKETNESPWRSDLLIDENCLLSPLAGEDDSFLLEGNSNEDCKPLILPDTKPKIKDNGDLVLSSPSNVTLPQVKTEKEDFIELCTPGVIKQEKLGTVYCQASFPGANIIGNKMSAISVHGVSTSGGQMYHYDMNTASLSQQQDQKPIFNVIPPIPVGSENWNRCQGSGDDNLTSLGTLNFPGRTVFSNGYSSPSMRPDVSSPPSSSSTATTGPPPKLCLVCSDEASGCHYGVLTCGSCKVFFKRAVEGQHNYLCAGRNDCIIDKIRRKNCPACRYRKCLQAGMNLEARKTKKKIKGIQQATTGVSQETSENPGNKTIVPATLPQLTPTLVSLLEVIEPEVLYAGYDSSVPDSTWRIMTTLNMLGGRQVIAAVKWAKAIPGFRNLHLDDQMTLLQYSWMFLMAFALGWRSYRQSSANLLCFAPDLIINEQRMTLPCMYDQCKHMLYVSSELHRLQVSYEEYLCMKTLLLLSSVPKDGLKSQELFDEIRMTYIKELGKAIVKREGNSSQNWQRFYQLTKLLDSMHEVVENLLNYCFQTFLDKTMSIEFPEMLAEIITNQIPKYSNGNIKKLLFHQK
Method in brief: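 Stimulation of a glucocorticoid response element-driven beta-lactamase gene was measured in HeLa cells. Responses were scaled between DMSO basal and 0.1 uM dexamethasone, then fitted for half-maximal stimulation.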

[3] = target: Glucocorticoid receptor (Homo sapiens) (UniProt P04150); assay: qHTS assay for small molecule antagonists of glucocorticoid receptor signaling (AID 588533; active = well fitted inhibition curve with a large enough effect in the signal ratio, with a control signal flat, not every such curve was filed as active; the % refers to the signal ratio;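 note: cells stimulated with 2 nM dexamethasone as agonist; % is set by controls: 0 for no effect and ±100 for the full control effect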)
Method in brief: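 Antagonist-mode qHTS: compound titrations added to GRE-bla HeLa cells, then dexamethasone 2 nM final; 18 h, 37 C. CCF4 FRET fluorescence normalized to dexamethasone and DMSO; IC50 from Hill fit.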

[4] = target: Peroxisome proliferator-activated receptor gamma (Homo sapiens) (UniProt P37231); assay: qHTS assay for small molecule agonists of peroxisome proliferator-activated receptor gamma signaling (AID 588536; active = well fitted curve in the direction sought with a large enough effect in the signal ratio, with a control signal flat, not every such curve was filed as active; the % refers to the signal ratio;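 note: 0% = DMSO basal wells and 100% = rosiglitazone at 2 µM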)
Chain of Peroxisome proliferator-activated receptor gamma (Homo sapiens) (P37231 whole entry, looked up): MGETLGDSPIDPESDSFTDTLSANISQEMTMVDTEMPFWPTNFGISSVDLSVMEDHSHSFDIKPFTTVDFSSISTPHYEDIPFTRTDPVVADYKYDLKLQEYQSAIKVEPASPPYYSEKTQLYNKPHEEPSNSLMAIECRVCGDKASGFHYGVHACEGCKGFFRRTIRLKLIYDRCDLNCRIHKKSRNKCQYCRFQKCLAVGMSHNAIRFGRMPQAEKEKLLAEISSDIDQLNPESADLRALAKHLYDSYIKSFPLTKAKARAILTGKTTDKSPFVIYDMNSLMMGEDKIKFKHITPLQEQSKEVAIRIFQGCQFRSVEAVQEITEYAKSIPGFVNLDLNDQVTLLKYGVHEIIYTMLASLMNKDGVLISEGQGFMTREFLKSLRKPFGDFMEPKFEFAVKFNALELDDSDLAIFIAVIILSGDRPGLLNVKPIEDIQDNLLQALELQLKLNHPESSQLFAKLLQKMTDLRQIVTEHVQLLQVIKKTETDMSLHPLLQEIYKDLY
Method in brief: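 Ratiometric blue/green fluorescence (405 nm excitation; 460 and 530 nm emission) from CCF4-loaded HEK293 reporter cells serves as signal. Exposure to test compounds lasts 16 h at 37 C in medium containing 1% charcoal/dextran-treated serum.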

[5] = target: Thyroid hormone receptor beta (Homo sapiens) (UniProt P10828); assay: qHTS assay for small molecule agonists of thyroid hormone receptor beta signaling (AID 588545; calls by dose curve)
Chain of Thyroid hormone receptor beta (Homo sapiens) (P10828 whole entry, looked up): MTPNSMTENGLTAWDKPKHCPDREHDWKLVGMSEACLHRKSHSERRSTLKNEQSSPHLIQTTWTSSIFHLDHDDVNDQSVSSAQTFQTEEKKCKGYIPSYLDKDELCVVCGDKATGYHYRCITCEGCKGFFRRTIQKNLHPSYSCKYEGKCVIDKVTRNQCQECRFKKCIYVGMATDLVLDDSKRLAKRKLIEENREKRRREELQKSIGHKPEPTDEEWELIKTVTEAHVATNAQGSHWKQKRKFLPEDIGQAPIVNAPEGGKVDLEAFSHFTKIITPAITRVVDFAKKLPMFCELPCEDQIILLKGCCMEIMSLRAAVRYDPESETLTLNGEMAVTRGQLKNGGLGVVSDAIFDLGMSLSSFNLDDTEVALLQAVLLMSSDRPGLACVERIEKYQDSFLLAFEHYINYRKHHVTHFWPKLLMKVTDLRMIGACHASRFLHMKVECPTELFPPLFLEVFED
Method in brief: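 Agonist activity was read as beta-lactamase CCF4 fluorescence (405 ex, 460/530 em), scaled between DMSO (0%) and 10 nM T3 (100%), then Hill-fitted for EC50 and efficacy. HEK 293 TR-UAS-bla cells in 2% charcoal/dextran FBS medium were exposed 18 h at 37 C.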

[6] = target: Thyroid hormone receptor beta (Homo sapiens) (UniProt P10828); assay: qHTS assay for small molecule antagonists of thyroid hormone receptor beta signaling (AID 588547; active = well fitted inhibition curve with a large enough effect in the signal ratio, with a control signal flat, not every such curve was filed as active; the % refers to the signal ratio;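 note: cells stimulated with 0.4 nM T3 agonist during compound exposure; series mostly up to about 77 µM; % is set by controls: 0 for no effect and ±100 for the full control effect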); settings: TR-UAS-bla HEK293, beta-lactamase ratio, antagonist mode, 18 h
Method in brief: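 TR-UAS-bla GripTite HEK293 cells in 2% charcoal/dextran FBS medium were preincubated 4 h at 37 C, given compound (0.59 nM to 92 uM) plus 0.4 nM T3 (final) for 18 h, then CCF4 for 2 h at RT; Hill fit gave IC50.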

[7] = qHTS assay for small molecule activators of the p53 signaling pathway (AID 651743; active = well fitted activation curve with a large enough effect in the signal ratio, not every such curve was filed as active; the % refers to the signal ratio; note: series mostly up to about 92 µM; % of control where 0% means no effect); settings: HCT-116 p53RE-bla, beta-lactamase FRET ratio, 16 h; activation: stronger effect = higher value
Method in brief: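 Cell-based beta-lactamase reporter (p53 response elements, HCT-116 background). After a 5-hour preincubation, cells received compound for 16 hours at 37 C; substrate development ran 2 hours at room temperature.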

[8] = qHTS assay for environmental chemicals that activate the Aryl hydrocarbon Receptor (AhR) signaling pathway (AID 651777); settings: 1A2-DRE human hepatoma cells, luciferase, 24 h; activation: stronger effect = higher value; note: % of control where 0% means no effect; nearly all actives have a fitted effect of over 15% in size
Method in brief: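 Human hepatoma 1A2-DRE cells stably carrying a DRE/CYP1A2 promoter–luciferase reporter, 1,200 cells/well, exposed to compound 24 hr at 37 C. Luciferase read by One-Glo luminescence after 30 min at room temperature; increased signal marks AhR activation.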

[9] = target: Peroxisome proliferator-activated receptor alpha (Homo sapiens) (UniProt Q07869); assay: qHTS assay for small molecule agonists of the peroxisome proliferator-activated receptor alpha (PPARalpha) signaling pathway (AID 651778); settings: PathHunter PPARalpha complementation, chemiluminescence, 6 h; max response: stronger effect = higher value; note: % of control where 0% means no effect
Chain of Peroxisome proliferator-activated receptor alpha (Homo sapiens) (Q07869 whole entry, looked up): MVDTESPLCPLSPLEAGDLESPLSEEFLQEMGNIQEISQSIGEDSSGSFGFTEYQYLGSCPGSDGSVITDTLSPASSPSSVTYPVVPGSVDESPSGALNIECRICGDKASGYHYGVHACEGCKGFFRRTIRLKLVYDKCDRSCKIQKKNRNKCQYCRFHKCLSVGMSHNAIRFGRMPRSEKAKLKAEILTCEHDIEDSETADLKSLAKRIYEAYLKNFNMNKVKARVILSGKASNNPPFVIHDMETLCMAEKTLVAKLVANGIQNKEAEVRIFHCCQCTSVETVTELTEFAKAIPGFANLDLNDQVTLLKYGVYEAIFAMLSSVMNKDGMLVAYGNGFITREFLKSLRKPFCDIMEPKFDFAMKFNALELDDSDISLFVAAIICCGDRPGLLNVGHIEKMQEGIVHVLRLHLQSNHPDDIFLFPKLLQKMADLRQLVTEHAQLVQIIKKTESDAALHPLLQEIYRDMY
Method in brief: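 Cells plated at 2,000/well and held overnight at 37 C, 5% CO2, then compound added by pin tool for 6 hr; after PathHunter detection reagent and 60 min at room temperature, chemiluminescence from enzyme complementation was read.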

[10] = qHTS assay for small molecule agonists of the antioxidant response element (ARE) signaling pathway measured by Nrf2-dependant transcriptional activity - cell viability counter screen (AID 720653; active = well fitted curve in the direction sought with a large enough effect in the repeat runs; an effect the other way counts as inactive or inconclusive; note: % is set by controls: 0 for no effect and ±100 for the full control effect); settings: ARE-bla HepG2 viability, CellTiter-Glo ATP luminescence, 16 h; max response: stronger effect = lower value
Method in brief: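 ARE-bla HepG2 cells (2,000/well) rested 5 hrs at 37C/5% CO2, then exposed to compounds in DMSO for 16 hrs. Viability was read in the same wells as intracellular ATP by luminescence, 30 min at room temperature after reagent addition.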

[11] = qHTS assay for cell viability of HEK293 cells (AID 743288); settings: ATP luminescence (CellTiter-Glo), 18 h; max response: stronger effect = lower value; note: % is set by controls: 0 for no effect and ±100 for the full control effect; nearly all actives have a fitted effect of over 50% in size
Method in brief: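 Total intracellular ATP, measured with a luciferase-coupled reagent, indicates the number of viable HEK293 cells. Exposure to test chemicals lasts 18 h at 37 C in 1,536-well format at 2,000 cells/well.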

[12] = qHTS assay for cell viability of the p53RE-bla HCT-116 cell line (AID 743292); note: % is set by controls: 0 for no effect and ±100 for the full control effect; nearly all actives have a fitted effect of over 55% in size
Method in brief: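 CellSensor p53RE-bla HCT-116 cells (4,000/well) pre-incubated 5 h at 37 C, then exposed to compounds in DMSO for 16 h at 37 C. Viability read as ATP content by CellTiter-Glo luminescence after 30 min at room temperature.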

[13] = target: Nuclear receptor subfamily 1 group I member 2 (Rattus norvegicus) (UniProt Q9R1A7); assay: qHTS assay for small molecule activators of the rat pregnane X receptor (rPXR) signaling pathway (AID 651751; call rule not given here; note: 0% is about no effect); settings: rPXR reporter cells, luciferase (One-Glo), 24 h
Chain of Nuclear receptor subfamily 1 group I member 2 (Rattus norvegicus) (Q9R1A7 whole entry, looked up): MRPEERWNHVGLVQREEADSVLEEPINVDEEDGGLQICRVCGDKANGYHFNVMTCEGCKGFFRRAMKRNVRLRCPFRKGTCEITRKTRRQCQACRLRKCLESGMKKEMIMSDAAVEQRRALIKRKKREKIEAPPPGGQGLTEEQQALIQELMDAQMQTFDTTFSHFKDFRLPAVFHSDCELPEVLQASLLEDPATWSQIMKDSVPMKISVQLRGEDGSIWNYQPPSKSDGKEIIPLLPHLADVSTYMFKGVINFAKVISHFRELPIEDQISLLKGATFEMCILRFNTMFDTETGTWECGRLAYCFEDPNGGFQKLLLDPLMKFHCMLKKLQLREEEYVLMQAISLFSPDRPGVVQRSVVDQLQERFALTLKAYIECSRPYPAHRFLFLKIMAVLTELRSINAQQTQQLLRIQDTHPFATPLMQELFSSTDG

[14] = target: Peroxisome proliferator-activated receptor delta (Homo sapiens) (UniProt Q03181); assay: qHTS assay for small molecule agonists of peroxisome proliferator-activated receptor delta signaling (AID 588534; calls by dose curve;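 note: 0% = DMSO basal wells and 100% = positive control agonist at 10 µM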)
Chain of Peroxisome proliferator-activated receptor delta (Homo sapiens) (Q03181 whole entry, looked up): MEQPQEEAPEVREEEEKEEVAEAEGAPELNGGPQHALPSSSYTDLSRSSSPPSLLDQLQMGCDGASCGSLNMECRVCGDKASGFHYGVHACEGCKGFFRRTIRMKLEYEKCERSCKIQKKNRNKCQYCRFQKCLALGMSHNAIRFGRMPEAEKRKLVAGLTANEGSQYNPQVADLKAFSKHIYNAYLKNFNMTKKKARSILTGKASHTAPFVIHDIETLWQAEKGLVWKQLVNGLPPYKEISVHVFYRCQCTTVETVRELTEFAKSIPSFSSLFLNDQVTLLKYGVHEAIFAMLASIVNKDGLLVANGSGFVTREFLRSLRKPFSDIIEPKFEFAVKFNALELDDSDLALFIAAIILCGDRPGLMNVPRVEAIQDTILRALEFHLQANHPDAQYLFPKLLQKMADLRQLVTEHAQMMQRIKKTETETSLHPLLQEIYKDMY
Method in brief: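 Cells carrying a PPAR-delta beta-lactamase reporter were treated with compounds for 18 h at 37 °C in agonist mode. CCF4 fluorescence was read after 2 h; EC50 and efficacy from Hill fits.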

[15] = qHTS assay for small molecule agonists of retinoid X receptor alpha signaling (AID 588544; calls by dose curve;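 for activation: 0% = DMSO basal wells and 100% = reference agonist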); settings: HEK293T RXRa-UAS-bla, beta-lactamase reporter, 18 h; 530 nm emission
[16] = target: Retinoic acid receptor RXR-alpha (Homo sapiens) (UniProt P19793); assay: as above
Chain of Retinoic acid receptor RXR-alpha (Homo sapiens) (P19793 whole entry, looked up): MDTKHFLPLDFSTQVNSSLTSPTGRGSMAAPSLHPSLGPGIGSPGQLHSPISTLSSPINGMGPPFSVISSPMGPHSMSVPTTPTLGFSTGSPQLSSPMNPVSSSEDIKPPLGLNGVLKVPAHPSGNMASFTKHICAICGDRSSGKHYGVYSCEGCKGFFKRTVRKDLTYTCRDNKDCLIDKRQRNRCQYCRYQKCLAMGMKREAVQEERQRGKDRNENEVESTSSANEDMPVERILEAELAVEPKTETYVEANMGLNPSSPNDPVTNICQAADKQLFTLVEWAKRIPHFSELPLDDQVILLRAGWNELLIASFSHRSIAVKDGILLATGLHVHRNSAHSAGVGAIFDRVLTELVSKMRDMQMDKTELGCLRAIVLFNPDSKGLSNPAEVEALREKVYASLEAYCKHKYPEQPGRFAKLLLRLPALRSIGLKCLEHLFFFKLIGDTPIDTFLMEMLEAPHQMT

[17] = qHTS assay for small molecule antagonists of retinoid X receptor alpha signaling (AID 588546; active = well fitted inhibition curve with a large enough effect in the signal ratio, with a control signal flat, not every such curve was filed as active; the % refers to the signal ratio;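 note: cells stimulated with 9-cis-retinoic acid as agonist; % is set by controls: 0 for no effect and ±100 for the full control effect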); settings: HEK293T RXRa-UAS-bla, beta-lactamase ratio, antagonist mode; measured here: W530 green channel, cytotoxicity proxy
Method in brief: (§1)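 Beta-lactamase reporter inhibition, read as CCF4 fluorescence ratio (ex 405, em 460/530 nm) after 2 h at RT. HEK293T UAS-bla cells, 2500/well, were stimulated with 9-cis-RA at 500 or 100 nM final alongside test compound for 18 h at 37 C.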

[18] = target: Retinoic acid receptor RXR-alpha (Homo sapiens) (UniProt P19793); assay: as above; settings: HEK293T RXRa-UAS-bla, beta-lactamase ratio, antagonist mode
Method in brief: as §1

[19] = qHTS assay for small molecule agonists of the antioxidant response element (ARE) signaling pathway measured by Nrf2-dependant transcriptional activity (AID 720636; active = well fitted curve in the direction sought with a large enough effect in the repeat runs; an effect the other way counts as inactive or inconclusive; note: % of control where 0% means no effect)
Method in brief: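 ARE-luc HepG2 cells carrying an Nrf2-responsive luciferase reporter, in medium with 1% dialyzed FBS, exposed to compound for 16 hr at 37 C, 5% CO2. Luminescence read 30 min after ONE-Glo addition.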

[20] = target: Vitamin D3 receptor (Homo sapiens) (UniProt P11473); assay: qHTS assay for small molecule agonists of vitamin D receptor signaling (AID 588543; calls by dose curve;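 note: 0% = DMSO basal and 100% = reference agonist control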)
Chain of Vitamin D3 receptor (Homo sapiens) (P11473 whole entry, looked up): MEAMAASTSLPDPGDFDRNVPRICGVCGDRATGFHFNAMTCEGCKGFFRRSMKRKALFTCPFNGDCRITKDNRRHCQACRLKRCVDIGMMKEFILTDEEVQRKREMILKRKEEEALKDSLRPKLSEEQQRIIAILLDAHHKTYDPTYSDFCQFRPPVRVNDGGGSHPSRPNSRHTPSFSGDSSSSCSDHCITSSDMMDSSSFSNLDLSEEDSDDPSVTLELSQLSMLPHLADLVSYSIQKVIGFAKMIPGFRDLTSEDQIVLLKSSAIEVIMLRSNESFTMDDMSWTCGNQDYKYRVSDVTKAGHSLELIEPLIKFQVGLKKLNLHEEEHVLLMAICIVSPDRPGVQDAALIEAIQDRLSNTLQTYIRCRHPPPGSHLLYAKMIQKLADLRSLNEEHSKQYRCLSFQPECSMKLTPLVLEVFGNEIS
Method in brief: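 Agonist-mode beta-lactamase reporter: HEK293T VDR-UAS-bla cells in charcoal-stripped 2% FBS, compound series 16 h 37 C, CCF4 2 h RT. EC50 from Hill fit, scaled against DMSO and 50 nM calcitriol control.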

Structure (SMILES) | Potency [1] | activation [2] | Potency [3] | Potency [4] | Potency [5] | activity change % (negative = inhibition) [6] | activation [7] | activation [8] | max response [9] | max response [10] | max response [11] | Potency [12] | max response [13] | outcome [14] | max response [15] | Potency [16] | max response [17] | max response [18] | Potency [19] | outcome [20]
CC(C)N(C(=O)COc1nnc(C(F)(F)F)s1)c1ccc(F)cc1 | inactive | 1.07% (inactive) | inactive | inactive | inactive | -0.765% (inactive) | 0.0644% (inactive) | -0.614% (inactive) | -0.147% (inactive) | -9% (inactive) | -8% (inactive) | inactive | -3.84% (inactive) |  |  |  |  |  |  | 
O=C(O)C(F)(F)C(F)(F)C(F)(F)C(F)(F)C(F)(F)C(F)(F)C(F)(F)C(F)(F)C(F)(F)F | inactive | -0.443% (inactive) | inactive | inactive |  | -14.6% (inactive) and -11.9% (inactive) | 5.35% (inactive) | -2.6% (inactive) and 0.106% (inactive) | -0.9% (inactive) and 3.39% (inactive) | -6.6% (inactive) and -12.4% (inactive) | -5.33% (inactive) and -8.2% (inactive) | inactive | -0.489% (inactive) and -1.36% (inactive) | inactive | -12.9% and -38.7% | inactive | -7.72% | 20.8% (inactive) | inactive | 
CCC(C)Nc1c([N+](=O)[O-])cc(C(C)(C)C)cc1[N+](=O)[O-] (centres undefined) | inactive | -11.2% (inactive) | inactive | inactive | inactive |  |  | 5.25% (inactive) | 8.22% (inactive) | 11% (inactive) | -2.45% (inactive) |  |  | inactive | -9.41% | inactive |  |  |  | inactive
Cn1c(-c2ccccc2)cc(-c2ccccc2)[n+]1C | inactive | -9.09% (inactive) |  | inactive |  |  |  | -2.45% (inactive) | -0.162% (inactive) | -21.3% (inactive) | 5.36% (inactive) |  | -12.3% (inactive) | inactive | 12.1% | inactive | 17.2% | -10.3% (inactive) | inactive | inactive
Brc1c(Br)c(Br)c(Br)c(Br)c1Br | inactive | -0.0722% (inactive) | inactive | inactive | inactive |  |  | 2.18% (inactive) | -0.494% (inactive) | 3.38% (inactive) | -0.224% (inactive) | inactive | 0.884% (inactive) | inactive | -7.75% | inactive | -6.9% |  | inactive | 
Brc1ccc(Oc2ccccc2)cc1 | inactive | 1.51% (inactive) | inactive | inactive |  | -9.48% (inactive) | 1.17% (inactive) | -0.643% (inactive) | -0.584% (inactive) | -10.2% (inactive) | -5.38% (inactive) | inactive | -2.47% (inactive) | inactive | -12.9% | inactive | -7.34% | 1.13% (inactive) | inactive | inactive
